Test results as given in PubChem BioAssay.
Activity calls are given as the source filed them.

Key:
[1] = binders of probe aFSTL3 on microarray, primary screen, stem cell growth factor project, biochemical, small-molecule microarray, fluorescence 635/667 (AID 1064); conditions: higher = more signal;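 also: measures binding of the biotinylated anti-FSTL3 antibody to printed compounds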
[2] = binders from COS7 lysate, DM2A8 probe, primary screen, torsin A project, cell lysate, small-molecule microarray, fluorescence 635/667 (AID 1065); conditions: higher = more signal, COS7 lysate expressing mutant human TOR1A
[3] = binders of probe aFGF2 on microarray, primary screen, stem cell growth factor project, biochemical, small-molecule microarray, fluorescence 635/667 (AID 1067); conditions: higher = more signal;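 also: measures binding of biotinylated aFGF2 protein to printed compounds on slides; z-score merges feature fluorescence and signal-to-noise across triplicate slides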
[4] = binders of probe aFGF10 on microarray, primary screen, stem cell growth factor project, biochemical, small-molecule microarray, fluorescence 635/667 (AID 1071); conditions: higher = more signal;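 also: score merges 667 nm spot intensity and signal to noise from triplicate slides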
[5] = target: Neurogenic locus notch homolog protein 2 (Homo sapiens) (UniProt Q04721); test: Notch2 binders on small-molecule microarrays, primary screen, biochemical, small-molecule microarray, 635 nm fluorescence, stem cell growth factors (AID 1073); conditions: Notch2 binding, higher = more signal
[6] = target: Pro-neuregulin-1, membrane-bound isoform (Homo sapiens) (UniProt Q02297); test: NRG1 binders on small-molecule microarrays, primary screen, psychiatric disease protein project, biochemical, small-molecule microarray, fluorescence 635/667 (AID 1075); conditions: NRG1 binding, 635 nm fluorescence, higher = more signal;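 also: score combines 667 nm spot fluorescence with signal to noise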
Chain of Pro-neuregulin-1, membrane-bound isoform (Homo sapiens) (Q02297 whole entry, looked up, the tested form may be a part, canonical isoform): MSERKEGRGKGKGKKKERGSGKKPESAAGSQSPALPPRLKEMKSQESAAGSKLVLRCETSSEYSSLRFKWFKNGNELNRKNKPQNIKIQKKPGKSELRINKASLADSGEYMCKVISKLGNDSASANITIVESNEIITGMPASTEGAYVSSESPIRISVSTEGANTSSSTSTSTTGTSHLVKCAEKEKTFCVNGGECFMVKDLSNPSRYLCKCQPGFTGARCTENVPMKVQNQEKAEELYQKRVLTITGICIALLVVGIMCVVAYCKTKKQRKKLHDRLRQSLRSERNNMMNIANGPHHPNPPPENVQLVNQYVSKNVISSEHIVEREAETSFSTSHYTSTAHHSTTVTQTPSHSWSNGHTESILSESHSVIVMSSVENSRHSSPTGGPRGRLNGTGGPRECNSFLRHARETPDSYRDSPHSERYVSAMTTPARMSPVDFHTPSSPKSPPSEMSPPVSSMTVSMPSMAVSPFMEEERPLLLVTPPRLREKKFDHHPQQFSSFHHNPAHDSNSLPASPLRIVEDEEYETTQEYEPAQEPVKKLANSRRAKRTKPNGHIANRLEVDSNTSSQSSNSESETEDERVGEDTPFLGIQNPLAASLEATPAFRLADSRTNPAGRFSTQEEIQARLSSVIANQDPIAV

[7] = test system: Neuregulin-1 EGF-like domain; test: binders of neuregulin-1 EGF-like domain, primary screen, biochemical, small-molecule microarray, 635 nm fluorescence (AID 1081); conditions: small-molecule microarray binding, higher = more signal;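 also: binding of the protein to compounds printed on small-molecule microarray slides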
[8] = FRG1 promoter luciferase signal modulators, primary screen, FRG1 inhibition for FSHD, cell-based, C2C12 myotubes, firefly/Renilla luciferase, luminescence (AID 1084); conditions: higher = more signal, called active from +8 up or from −8 down
[9] = binders of probe aFST on microarray, primary screen, stem cell growth factor project, biochemical, small-molecule microarray, fluorescence 635/667 (AID 1086); conditions: higher = more signal;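 also: score merges 667 nm fluorescence with signal-to-noise of each printed compound spot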
[10] = binders of probe aHhip on microarray, primary screen, stem cell growth factor project, biochemical, small-molecule microarray, fluorescence 635/667 (AID 1087); conditions: higher = more signal;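 also: score merges spot fluorescence at 667nm with spot signal to noise ratio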
[11] = test system: PRMT1 (protein arginine N-methyltransferase 1); test: PRMT1 binders on small-molecule microarrays, primary screen, biochemical, small-molecule microarray, 635 nm fluorescence (AID 1088); conditions: small-molecule microarray binding, higher = more signal;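 also: binding of Prmt1 protein to compounds spotted on small-molecule microarray slides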
[12] = yeast growth modulation, basal conditions, primary screen, YJM789 clinical isolate, OD600, 24 h (AID 1089);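 also: growth of clinical yeast isolate S. cerevisiae YJM 789 seeded 1000 cells per well; test concentration not given here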; conditions: S. cerevisiae YJM789 growth, higher = more signal, called active from +8 up or from −8 down
[13] = fission yeast growth modulation, primary screen, strain 972, OD600, 24 h, no modulator (AID 1090);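 also: basal condition with compound alone and no growth modifier present; test concentration not given here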; conditions: S. pombe 972 growth, higher = more signal, called active from +8 up or from −8 down
[14] = S. cerevisiae growth modulation with rapamycin, primary screen, strain BY4716, OD600, 96 h (AID 1091); conditions: higher = more signal, called active from +8 up or from −8 down; also: test concentration not given here
[15] = target: Torsin-1A-interacting protein 2 (Homo sapiens) (UniProt Q8NFQ8); test: LULL1 binders on small-molecule microarray, primary screen, cell lysate, human LULL1 lysate, 635/667 nm fluorescence (AID 1092); conditions: hLULL1 lysate binding, 635 nm fluorescence, higher = more signal;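 also: probe is lysate of COS7 cells overexpressing human LULL1; score merges per-feature 667 nm fluorescence with signal-to-noise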
Chain of Torsin-1A-interacting protein 2 (Homo sapiens) (Q8NFQ8 whole entry, looked up): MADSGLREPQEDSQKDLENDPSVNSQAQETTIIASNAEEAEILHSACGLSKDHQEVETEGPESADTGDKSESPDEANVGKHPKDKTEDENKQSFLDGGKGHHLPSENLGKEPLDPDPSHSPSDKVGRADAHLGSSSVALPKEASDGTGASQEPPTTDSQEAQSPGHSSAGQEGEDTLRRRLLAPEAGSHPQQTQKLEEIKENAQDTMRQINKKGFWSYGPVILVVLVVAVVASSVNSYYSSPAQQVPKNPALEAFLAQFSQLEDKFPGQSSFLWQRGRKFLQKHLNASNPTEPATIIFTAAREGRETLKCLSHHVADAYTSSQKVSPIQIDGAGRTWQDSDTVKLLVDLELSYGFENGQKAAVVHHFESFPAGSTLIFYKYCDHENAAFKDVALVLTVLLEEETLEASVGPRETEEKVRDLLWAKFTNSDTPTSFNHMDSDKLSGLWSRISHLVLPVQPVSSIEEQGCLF

[16] = E. coli growth modulation, two-sided OD650, primary screen, E. coli filamentation project, strain DRC41, 24 h (AID 1093); conditions: OD650, 24 h, higher = more signal, called active from +8 up or from −8 down;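 also: MC1000 strain lacking acrAB efflux and sulA so SOS filamentation is blocked; test concentration not given here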
[17] = small-molecule microarray binders of probe aLefty2, primary screen, biochemical, biotinylated probe, 635/667 nm fluorescence (AID 1094); conditions: higher = more signal;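 also: score merges spot fluorescence near 667 nm with spot signal-to-noise ratio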
[18] = test system: Noggin (protein binding on small-molecule microarray); test: Noggin binders on small-molecule microarray, primary screen, biochemical, 635/667 nm fluorescence (AID 1095); conditions: 635 nm fluorescence, higher = more signal;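 also: score merges 667 nm feature fluorescence with signal to noise over triplicate slides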
[19] = target: Neurogenic locus notch homolog protein 3 (Homo sapiens) (UniProt Q9UM47); test: NOTCH3 binders on small-molecule microarray, primary screen, biochemical, 635/667 nm fluorescence (AID 1096); conditions: NOTCH3 binding, 635 nm fluorescence, higher = more signal
Chain of Neurogenic locus notch homolog protein 3 (Homo sapiens) (Q9UM47 whole entry, looked up): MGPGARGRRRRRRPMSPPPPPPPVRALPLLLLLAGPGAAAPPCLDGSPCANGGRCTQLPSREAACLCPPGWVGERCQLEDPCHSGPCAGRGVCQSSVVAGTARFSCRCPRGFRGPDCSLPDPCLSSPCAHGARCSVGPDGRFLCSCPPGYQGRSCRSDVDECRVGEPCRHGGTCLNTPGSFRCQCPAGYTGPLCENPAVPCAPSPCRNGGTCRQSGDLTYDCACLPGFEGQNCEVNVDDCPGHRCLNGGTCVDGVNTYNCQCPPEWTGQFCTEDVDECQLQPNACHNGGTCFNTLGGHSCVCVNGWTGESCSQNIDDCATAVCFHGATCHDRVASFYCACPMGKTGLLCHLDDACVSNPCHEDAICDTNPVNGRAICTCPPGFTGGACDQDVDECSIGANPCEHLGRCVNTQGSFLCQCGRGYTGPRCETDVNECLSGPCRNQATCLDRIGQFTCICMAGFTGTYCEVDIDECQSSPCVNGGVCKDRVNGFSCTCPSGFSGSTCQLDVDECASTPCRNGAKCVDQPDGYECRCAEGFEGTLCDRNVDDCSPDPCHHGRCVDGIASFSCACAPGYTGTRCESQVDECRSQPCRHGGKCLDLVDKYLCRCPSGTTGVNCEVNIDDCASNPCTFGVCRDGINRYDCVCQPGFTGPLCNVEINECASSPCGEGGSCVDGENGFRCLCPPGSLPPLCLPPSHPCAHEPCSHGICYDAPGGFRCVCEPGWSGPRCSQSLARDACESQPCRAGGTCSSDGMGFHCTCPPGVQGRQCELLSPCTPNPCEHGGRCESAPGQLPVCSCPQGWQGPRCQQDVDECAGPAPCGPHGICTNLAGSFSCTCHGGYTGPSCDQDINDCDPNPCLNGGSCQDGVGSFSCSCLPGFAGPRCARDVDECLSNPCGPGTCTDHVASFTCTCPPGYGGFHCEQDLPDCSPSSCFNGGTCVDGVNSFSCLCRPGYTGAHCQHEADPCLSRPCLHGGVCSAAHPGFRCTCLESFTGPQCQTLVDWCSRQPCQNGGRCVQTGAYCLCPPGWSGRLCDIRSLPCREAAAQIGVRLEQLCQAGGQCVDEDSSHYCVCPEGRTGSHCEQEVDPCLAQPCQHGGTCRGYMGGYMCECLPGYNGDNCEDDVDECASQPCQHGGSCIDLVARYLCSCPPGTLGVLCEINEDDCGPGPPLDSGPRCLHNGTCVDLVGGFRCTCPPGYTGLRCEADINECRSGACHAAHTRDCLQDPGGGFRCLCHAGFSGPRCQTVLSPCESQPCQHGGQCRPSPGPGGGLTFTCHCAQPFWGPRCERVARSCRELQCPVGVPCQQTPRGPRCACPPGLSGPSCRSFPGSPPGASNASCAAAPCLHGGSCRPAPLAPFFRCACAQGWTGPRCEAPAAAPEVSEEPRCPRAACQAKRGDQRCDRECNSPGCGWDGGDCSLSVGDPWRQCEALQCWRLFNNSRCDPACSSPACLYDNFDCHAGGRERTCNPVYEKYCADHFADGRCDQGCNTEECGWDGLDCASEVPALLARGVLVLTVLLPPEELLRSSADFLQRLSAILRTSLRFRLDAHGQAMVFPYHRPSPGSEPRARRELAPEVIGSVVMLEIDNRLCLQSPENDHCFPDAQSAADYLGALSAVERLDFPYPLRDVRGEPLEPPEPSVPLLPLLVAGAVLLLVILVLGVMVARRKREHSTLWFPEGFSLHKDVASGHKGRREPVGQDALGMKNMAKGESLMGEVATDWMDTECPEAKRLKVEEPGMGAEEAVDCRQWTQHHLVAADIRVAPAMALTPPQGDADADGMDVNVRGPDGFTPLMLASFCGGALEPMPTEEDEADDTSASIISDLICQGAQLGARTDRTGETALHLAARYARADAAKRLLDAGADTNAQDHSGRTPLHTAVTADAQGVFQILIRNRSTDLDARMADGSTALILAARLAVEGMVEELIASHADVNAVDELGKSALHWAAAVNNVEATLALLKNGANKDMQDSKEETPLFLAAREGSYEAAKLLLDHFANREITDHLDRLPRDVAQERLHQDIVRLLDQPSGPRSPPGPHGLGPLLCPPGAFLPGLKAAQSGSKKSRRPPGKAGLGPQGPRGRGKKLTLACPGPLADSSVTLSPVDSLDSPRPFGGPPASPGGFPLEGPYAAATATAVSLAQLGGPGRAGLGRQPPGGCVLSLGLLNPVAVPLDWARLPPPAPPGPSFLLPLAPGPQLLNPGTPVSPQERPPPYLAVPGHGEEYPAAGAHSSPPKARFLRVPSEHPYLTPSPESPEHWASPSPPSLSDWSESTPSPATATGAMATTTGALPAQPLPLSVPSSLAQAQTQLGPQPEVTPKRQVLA

[20] = small-molecule microarray binders of probe aEGFR, primary screen, biochemical, biotinylated probe, 635/667 nm fluorescence (AID 1097); conditions: higher = more signal;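 also: probe is a biotinylated anti-EGFR antibody binding compounds printed on slides; score combines fluorescence near 667 nm and signal to noise of each spot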

Row | SMILES | composite z-score [1] | composite z-score [2] | composite z-score [3] | composite z-score [4] | composite z-score [5] | composite z-score [6] | composite z-score [7] | z-score [8] | composite z-score [9] | composite z-score [10] | composite z-score [11] | z-score [12] | z-score [13] | z-score [14] | composite z-score [15] | z-score [16] | composite z-score [17] | composite z-score [18] | composite z-score [19] | composite z-score [20]
1 | C[C@]1(C(=O)NCc2ccccc2)c2ccccc2C(=O)N(Cc2cc(F)cc(C(F)(F)F)c2)[C@H]1c1ccc(CO)cc1 | 0.46 | -0.512 | -0.0894 | -0.0459 | -0.706 | -0.353 | 1.26 | -3.12 (inactive) | -0.344 | -0.0994 | 0.113 | 0.328 (inactive) | -0.325 (inactive) | -0.0212 (inactive) | 2.68 | 0.808 (inactive) | -0.0508 | -1.67 | -1.37 | -0.253
2 | CCOC(=O)C[C@H]1[C@H](OC(=O)c2ccccc2-c2ccccc2)[C@@H](NC(=O)Cc2ccc(OC)cc2)c2cc(OCCCO)ccc2N1C(=O)c1ccccc1 | -0.0656 | 0.629 | -0.0942 | 0.321 | 0.125 | -0.299 | -0.537 | -0.735 (inactive) | 0.369 | -0.0645 | -0.617 | 0.82 (inactive) | 0.266 (inactive) | 1.36 (inactive) | 1.33 | -1.08 (inactive) | -0.218 | -0.337 | -0.231 | -0.115
3 | C=C[C@H](C)[C@@H](O)c1ccc(O)c2ccccc12 | -0.161 | -0.0359 | 0.126 | -0.749 | -1 | -0.329 | -0.158 | -0.202 (inactive) | -1.03 | 0.0274 | -0.169 | -0.968 (inactive) | -13.3 (active) | 4.25 (inactive) | 0.853 | 0.149 (inactive) | -0.254 | -0.0597 | -0.0004 | -0.322
